Laboratory results: PubChem BioAssay
Where “and” joins values, the source holds several entries; their conditions need not be identical. Identical values can stand only once. Calls of active or inactive are those of the source.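 The calls were made as follows, unless noted: active = thallium flux through the channel raised or lowered by more than 3 SD from vehicle-only wells, actives on both sides; inactive = the rest.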

Columns and labels:
[1] = biological target: NAD(+) hydrolase SARM1 (Homo sapiens) (UniProt Q6SZW1); assay: blocking NAD cleavage by SARM1 SAM-TIR – cell lysate, NAD-Glo luminescence (AID 1508614;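 active = compound whose remaining NAD level is above about 45 nM, limit read from the data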;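 also: higher remaining NAD means stronger inhibition of SARM1 NADase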); settings: SAM-TIR HEK293T lysate NADase, at 1 µM, stronger effect = higher value
[2] = biological target: Mitogen-activated protein kinase 7 (Homo sapiens) (UniProt Q13164); assay: Gal4-ERK5 driven luciferase induction – cell-based, HTS, primary screen (AID 1508626;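 active = luciferase signal above three times the same-plate solvent-only control wells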;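 also: luciferase driven by Gal4-ERK5 fusion binding five Gal4 sites before minimal TATA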); settings: HeLa Gal4-ERK5 transactivation, 18 h, at 5 µM, stronger effect = higher value
[3] = galactose survival enhancers in mitochondrial complex I cybrids – cell-based, galactose medium, ATP luminescence, primary screen (AID 1645843;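 active = z-score of at least 1.8 in each of two replicates, scored against plate mean and spread of sample wells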;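 also: positive z means more ATP and so rescue of galactose-driven cybrid death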); settings: complex I mutant cybrid cells, 72 h, stronger effect = higher value
F380Y = assay: BK channel mutant inhibitors and activators – cell-based, U2OS BacMam, thallium flux, beta subunits, selectivity assay, profiling panel (AID 1259406); settings: U2OS BacMam BK variants, at 30 µM;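 also: initial slope of Thallos dye fluorescence rise after thallium is added; log ratio against the mean of 0.3% DMSO vehicle wells on the same plate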
F380Y/beta1 = assay: as above; settings: U2OS BacMam BK variants, at 30 µM

Chain of NAD(+) hydrolase SARM1 (Homo sapiens) (Q6SZW1 whole entry, looked up, the tested form may be a part): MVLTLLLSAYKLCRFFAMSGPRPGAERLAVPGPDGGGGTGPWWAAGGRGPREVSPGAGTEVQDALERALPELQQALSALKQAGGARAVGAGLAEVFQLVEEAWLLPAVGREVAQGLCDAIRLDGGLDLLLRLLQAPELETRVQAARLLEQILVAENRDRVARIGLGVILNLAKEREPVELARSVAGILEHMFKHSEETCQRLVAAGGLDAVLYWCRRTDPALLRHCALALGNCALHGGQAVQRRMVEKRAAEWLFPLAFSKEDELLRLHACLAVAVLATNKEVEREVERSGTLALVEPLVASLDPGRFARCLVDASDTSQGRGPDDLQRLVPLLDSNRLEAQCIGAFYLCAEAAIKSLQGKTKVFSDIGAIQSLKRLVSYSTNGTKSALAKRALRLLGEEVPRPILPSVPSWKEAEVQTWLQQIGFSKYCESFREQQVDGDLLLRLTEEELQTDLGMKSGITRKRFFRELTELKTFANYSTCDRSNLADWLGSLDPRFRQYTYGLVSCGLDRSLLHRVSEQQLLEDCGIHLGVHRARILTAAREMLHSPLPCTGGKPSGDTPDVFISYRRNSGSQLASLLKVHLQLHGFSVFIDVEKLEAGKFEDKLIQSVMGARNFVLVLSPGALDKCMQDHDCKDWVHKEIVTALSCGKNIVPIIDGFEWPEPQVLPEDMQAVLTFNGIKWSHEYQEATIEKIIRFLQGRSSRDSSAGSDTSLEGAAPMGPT
Chain of Mitogen-activated protein kinase 7 (Homo sapiens) (Q13164 whole entry, looked up, the tested form may be a part): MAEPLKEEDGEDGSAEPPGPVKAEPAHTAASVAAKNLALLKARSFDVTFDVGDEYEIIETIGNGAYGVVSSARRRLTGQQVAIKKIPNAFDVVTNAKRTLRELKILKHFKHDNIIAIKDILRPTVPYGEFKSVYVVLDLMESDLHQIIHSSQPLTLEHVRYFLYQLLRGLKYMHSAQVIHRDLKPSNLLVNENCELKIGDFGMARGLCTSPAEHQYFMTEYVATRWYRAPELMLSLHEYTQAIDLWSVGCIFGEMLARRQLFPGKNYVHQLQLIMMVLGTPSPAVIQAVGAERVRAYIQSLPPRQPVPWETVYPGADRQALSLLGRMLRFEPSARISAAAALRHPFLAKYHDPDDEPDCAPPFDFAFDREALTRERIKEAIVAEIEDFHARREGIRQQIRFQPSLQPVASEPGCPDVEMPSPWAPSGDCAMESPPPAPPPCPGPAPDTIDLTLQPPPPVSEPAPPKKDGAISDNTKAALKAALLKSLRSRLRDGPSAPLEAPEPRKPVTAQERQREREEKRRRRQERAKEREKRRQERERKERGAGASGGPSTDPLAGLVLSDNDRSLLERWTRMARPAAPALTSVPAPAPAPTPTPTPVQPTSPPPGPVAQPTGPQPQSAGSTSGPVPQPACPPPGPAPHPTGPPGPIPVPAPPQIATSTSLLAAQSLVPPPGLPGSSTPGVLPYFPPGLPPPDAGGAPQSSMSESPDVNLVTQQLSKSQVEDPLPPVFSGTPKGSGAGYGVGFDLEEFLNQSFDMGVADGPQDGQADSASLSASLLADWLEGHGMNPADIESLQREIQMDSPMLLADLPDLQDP

CC1(C)O[C@@H]2C[C@H]3[C@@H]4C[C@H](F)C5=CC(=O)C=C[C@]5(C)[C@@]4(F)[C@@H](O)C[C@]3(C)[C@]2(C(=O)CO)O1
active: log fold change Tl+ flux (F380Y) 0.2 | log fold change Tl+ flux (F380Y/beta1) 0.211
inactive: remaining NAD [1] 10 nM | luciferase signal [2] 124 AU | z-score [3] -0.48 and 0.45

CC(c1cc2ccccc2s1)N(O)C(N)=O (stereo not drawn)
inactive: remaining NAD [1] 10 nM | luciferase signal [2] 36 AU | z-score [3] 0.465 and 0.63 | log fold change Tl+ flux (F380Y) -0.00504 | log fold change Tl+ flux (F380Y/beta1) 0.00537

NS(=O)(=O)c1cc(C(=O)O)c(NCc2ccco2)cc1Cl
inactive: remaining NAD [1] 10 nM | luciferase signal [2] 72 AU | z-score [3] 0.405 and 0.415 | log fold change Tl+ flux (F380Y) -0.0179 | log fold change Tl+ flux (F380Y/beta1) -0.0049

COc1cc2c(cc1OC)C(=O)C(CC1CCN(Cc3ccccc3)CC1)C2 (stereo not drawn)
inactive: remaining NAD [1] 10 nM | luciferase signal [2] 32 AU | z-score [3] -0.225 | log fold change Tl+ flux (F380Y) 0.0206 | log fold change Tl+ flux (F380Y/beta1) -0.0145

O=C1CC2(CCCC2)CC(=O)N1CCCCN1CCN(c2ncccn2)CC1
inactive: remaining NAD [1] 10 nM | luciferase signal [2] 112 AU | log fold change Tl+ flux (F380Y) 0.0254 | log fold change Tl+ flux (F380Y/beta1) 0.0242

CCOC(=O)c1ncn2c1CN(C)C(=O)c1cc(F)ccc1-2
inactive: remaining NAD [1] 10 nM | luciferase signal [2] 60 AU | log fold change Tl+ flux (F380Y) -0.0521 | log fold change Tl+ flux (F380Y/beta1) -0.00468

COc1cc2nc(N3CCN(C(=O)C4COc5ccccc5O4)CC3)nc(N)c2cc1OC (stereo not drawn)
inactive: remaining NAD [1] 10 nM | luciferase signal [2] 32 AU | z-score [3] -0.385 and -0.73 and 0.525
active: log fold change Tl+ flux (F380Y) -0.351 | log fold change Tl+ flux (F380Y/beta1) -0.143

COc1ccccc1N1CCN(CC(O)COc2cccc3ccccc23)CC1 (stereo not drawn)
inactive: remaining NAD [1] 10 nM | log fold change Tl+ flux (F380Y) -0.03 | log fold change Tl+ flux (F380Y/beta1) -0.0336

Oc1ccc(C2CNCCc3c2cc(O)c(O)c3Cl)cc1 (stereo not drawn)
inactive: remaining NAD [1] 10 nM | log fold change Tl+ flux (F380Y) 0.0202 | log fold change Tl+ flux (F380Y/beta1) -0.0465

Cc1ccsc1C(=CCCN1CCC[C@@H](C(=O)O)C1)c1sccc1C
inactive: log fold change Tl+ flux (F380Y) 0.0491 | log fold change Tl+ flux (F380Y/beta1) 0.0426

Cc1cccc(C)c1OCC(C)N (stereo not drawn)
inactive: remaining NAD [1] 10 nM | luciferase signal [2] 52 AU | z-score [3] -0.045 and 0.78 and -0.055 | log fold change Tl+ flux (F380Y) -0.014 | log fold change Tl+ flux (F380Y/beta1) 0.0282

C[C@@H]1C[C@H]2[C@@H]3CCC4=CC(=O)C=C[C@]4(C)[C@@]3(F)[C@@H](O)C[C@]2(C)[C@H]1C(=O)CO
inactive: remaining NAD [1] 10 nM | luciferase signal [2] 32 AU | log fold change Tl+ flux (F380Y) 0.0533 | log fold change Tl+ flux (F380Y/beta1) 0.0836

Nc1nnc(-c2cccc(Cl)c2Cl)c(N)n1
inactive: remaining NAD [1] 10 nM | luciferase signal [2] 44 AU | z-score [3] 0.675 and 0.31 and 0.775 | log fold change Tl+ flux (F380Y) -0.00765 | log fold change Tl+ flux (F380Y/beta1) -0.046

COC(=O)C1=C(C)NC(C)=C(C(=O)O[C@@H]2CCCN(Cc3ccccc3)C2)[C@@H]1c1cccc([N+](=O)[O-])c1
inactive: log fold change Tl+ flux (F380Y) -0.0664 | log fold change Tl+ flux (F380Y/beta1) -0.000881

CC(C)c1nc(CN(C)C(=O)N[C@H](C(=O)N[C@@H](Cc2ccccc2)C[C@H](O)[C@H](Cc2ccccc2)NC(=O)OCc2cncs2)C(C)C)cs1
inactive: remaining NAD [1] 10 nM
active: log fold change Tl+ flux (F380Y) -0.114 | log fold change Tl+ flux (F380Y/beta1) -0.406

CC(C)(C)NC(=O)[C@@H]1CN(Cc2cccnc2)CCN1C[C@@H](O)C[C@@H](Cc1ccccc1)C(=O)N[C@H]1c2ccccc2C[C@H]1O
inactive: log fold change Tl+ flux (F380Y) -0.012 | log fold change Tl+ flux (F380Y/beta1) -0.0545

CCOC(=O)O[C@]1(C(=O)OCCl)CC[C@H]2[C@@H]3CCC4=CC(=O)C=C[C@]4(C)[C@H]3[C@@H](O)C[C@@]21C
inactive: log fold change Tl+ flux (F380Y) -0.0169 | log fold change Tl+ flux (F380Y/beta1) -0.0185

C[C@@H]1C[C@H]2[C@@H]3C[C@H](F)C4=CC(=O)C(Cl)=C[C@]4(C)[C@@]3(F)[C@@H](O)C[C@]2(C)[C@@]1(O)C(=O)CO
inactive: log fold change Tl+ flux (F380Y) 0.0685 | log fold change Tl+ flux (F380Y/beta1) 0.0734

C#C[C@]1(O)CC[C@H]2[C@@H]3CCc4cc(OC)ccc4[C@H]3CC[C@@]21C
inactive: remaining NAD [1] 10 nM | luciferase signal [2] 80 AU | log fold change Tl+ flux (F380Y) -0.0454 | log fold change Tl+ flux (F380Y/beta1) -0.0068

CCCOc1ccc(C(=O)OCCN(CC)CC)cc1N
inactive: remaining NAD [1] 10 nM | luciferase signal [2] 212 AU | z-score [3] 0.735 and 0.01 | log fold change Tl+ flux (F380Y) 0.0362 | log fold change Tl+ flux (F380Y/beta1) -0.0262

O=C1[C@H]2CCCC[C@H]2C(=O)N1CCCCN1CCN(c2nsc3ccccc23)CC1
inactive: log fold change Tl+ flux (F380Y) 0.0537 | log fold change Tl+ flux (F380Y/beta1) 0.0543

COc1ccc2nc(S(=O)Cc3ncc(C)c(OC)c3C)[nH]c2c1 (stereo not drawn)
inactive: remaining NAD [1] 10 nM | luciferase signal [2] 68 AU | log fold change Tl+ flux (F380Y) 0.0402 | log fold change Tl+ flux (F380Y/beta1) 0.0641

CC1(C)S[C@@H]2[C@H](N=CN3CCCCCC3)C(=O)N2[C@H]1C(=O)O
inactive: log fold change Tl+ flux (F380Y) 0.00482 | log fold change Tl+ flux (F380Y/beta1) 0.0062

COc1ccc(C2CNC(=O)C2)cc1OC1CCCC1 (stereo not drawn)
inactive: remaining NAD [1] 10 nM | luciferase signal [2] 72 AU | log fold change Tl+ flux (F380Y) -0.0147 | log fold change Tl+ flux (F380Y/beta1) -0.0167

CCCN1CCCC[C@H]1C(=O)Nc1c(C)cccc1C
inactive: log fold change Tl+ flux (F380Y) 0.0271 | log fold change Tl+ flux (F380Y/beta1) 0.0176

COc1cc2nc(N3CCN(C(=O)C4CCCO4)CC3)nc(N)c2cc1OC (stereo not drawn)
inactive: remaining NAD [1] 10 nM | luciferase signal [2] 64 AU | log fold change Tl+ flux (F380Y) 0.0434 | log fold change Tl+ flux (F380Y/beta1) -0.102

CC(C)NCC(O)COc1ccc(CCOCC2CC2)cc1 (stereo not drawn)
inactive: remaining NAD [1] 10 nM | log fold change Tl+ flux (F380Y) -0.00418 | log fold change Tl+ flux (F380Y/beta1) 0.0244

COC(=O)C1=C(C)NC(C)=C(C(=O)OCC(C)C)C1c1ccccc1[N+](=O)[O-] (stereo not drawn)
active: log fold change Tl+ flux (F380Y) 0.333 | log fold change Tl+ flux (F380Y/beta1) 0.689
inactive: remaining NAD [1] 10 nM | luciferase signal [2] 72 AU | z-score [3] -1.86 and -2

CCOC(=O)[C@H](CCc1ccccc1)N[C@@H](C)C(=O)N1[C@H](C(=O)O)C[C@@H]2CCC[C@@H]21
inactive: remaining NAD [1] 10 nM | luciferase signal [2] 316 AU | z-score [3] 2.63 and 0.46 | log fold change Tl+ flux (F380Y) -0.0209 and 0.0487 | log fold change Tl+ flux (F380Y/beta1) -0.00638 and 0.058

Cc1cnc(NC(=O)C2=C(O)c3ccccc3S(=O)(=O)N2C)s1
inactive: remaining NAD [1] 10 nM | luciferase signal [2] 52 AU | z-score [3] 1.35 and 0.585 and 0.515 | log fold change Tl+ flux (F380Y) -0.00196 | log fold change Tl+ flux (F380Y/beta1) -0.0291

Clc1ccc2nsnc2c1NC1=NCCN1
inactive: log fold change Tl+ flux (F380Y) -0.038 | log fold change Tl+ flux (F380Y/beta1) -0.0369

Cc1ncc([N+](=O)[O-])n1CC(O)CCl (stereo not drawn)
inactive: remaining NAD [1] 10 nM | luciferase signal [2] 36 AU | z-score [3] 0.42 | log fold change Tl+ flux (F380Y) -0.0142 | log fold change Tl+ flux (F380Y/beta1) -0.0206

CN(C)CC[C@@H](c1ccc(Cl)cc1)c1ccccn1
inactive: remaining NAD [1] 10 nM | luciferase signal [2] 40 AU | z-score [3] -0.155 | log fold change Tl+ flux (F380Y/beta1) 0.0236
active: log fold change Tl+ flux (F380Y) 0.112

CN1CCC(=C2c3ccccc3C=Cc3ccccc32)CC1
active: log fold change Tl+ flux (F380Y) 0.15
inactive: remaining NAD [1] 10 nM | luciferase signal [2] 20 AU | log fold change Tl+ flux (F380Y/beta1) -0.0427

O=C1c2cccc3c2[C@H](CCC3)CN1[C@@H]1CN2CCC1CC2
inactive: log fold change Tl+ flux (F380Y) 0.0472 | log fold change Tl+ flux (F380Y/beta1) 0.0342

CC(C)(C)C(O)/C=C/c1ccc2c(c1)OCO2 (stereo not drawn)
inactive: log fold change Tl+ flux (F380Y) -0.0156
active: log fold change Tl+ flux (F380Y/beta1) 0.105

CN1CCC(=C2c3ccccc3CC(=O)c3sccc32)CC1
inactive: remaining NAD [1] 10 nM | luciferase signal [2] 76 AU | log fold change Tl+ flux (F380Y) 0.0548 | log fold change Tl+ flux (F380Y/beta1) 0.0457

CC(C)[C@H](N)C(=O)OCCOCn1cnc2c(=O)[nH]c(N)nc21
inactive: remaining NAD [1] 10 nM | luciferase signal [2] 32 AU | z-score [3] 0.625 | log fold change Tl+ flux (F380Y) -0.0232 | log fold change Tl+ flux (F380Y/beta1) -0.0206

c1cnc(N2CCN(Cc3ccc4c(c3)OCO4)CC2)nc1
inactive: log fold change Tl+ flux (F380Y) -0.0152

O=C1CCc2ccc(OCCCCN3CCN(c4cccc(Cl)c4Cl)CC3)cc2N1
inactive: remaining NAD [1] 10 nM | z-score [3] -1.88 and -2.22 | log fold change Tl+ flux (F380Y) 0.0772 | log fold change Tl+ flux (F380Y/beta1) 0.0377

O=C(NCCO[N+](=O)[O-])c1cccnc1
inactive: remaining NAD [1] 10 nM | z-score [3] 0.795 and 0.02 and 0.605 | log fold change Tl+ flux (F380Y) 0.0612 | log fold change Tl+ flux (F380Y/beta1) 0.00537

CC(C)c1ccc2oc3nc(N)c(C(=O)O)cc3c(=O)c2c1
inactive: remaining NAD [1] 10 nM | z-score [3] 0.635 | log fold change Tl+ flux (F380Y) 0.0548 | log fold change Tl+ flux (F380Y/beta1) 0.0494

CCN(CC)CCNC(=O)c1cc(Cl)c(N)cc1OC
inactive: remaining NAD [1] 10 nM | luciferase signal [2] 100 AU | z-score [3] -0.285 and 0.055 and 0.595 | log fold change Tl+ flux (F380Y) -0.00476 | log fold change Tl+ flux (F380Y/beta1) -0.00572
